Source: PubChem BioAssay (NCI)
This is part of a sample that, as a whole, favours compounds with a hit. Of some 83,000 tested, about 20% had one in any assay.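 Method: cells in 96-well plates; compound added at one concentration; 48 h incubation; percent growth measured; values under 10 scored active.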 Active and inactive are the calls of the source.

How the values were obtained:
Test in all cases: NCI-60 one-dose screen, 48 h (100 = growth as untreated, 0 = no growth, -100 = all killed)
Conditions in all cases: 10 µM unless noted
[1] = test system: HCT-15 colon
[2] = test system: HT29 colon
[3] = test system: SNB-75 CNS
[4] = test system: SNB-19 CNS
[5] = test system: U251 CNS
[6] = test system: PC-3 prostate
[7] = test system: SK-MEL-5 melanoma
[8] = test system: UACC-62 melanoma
[9] = test system: LOX IMVI melanoma
[10] = test system: SK-MEL-28 melanoma
[11] = test system: SK-MEL-2 melanoma
[12] = test system: EKVX NSCLC
[13] = test system: SN12C renal
[14] = test system: UO-31 renal
[15] = test system: TK-10 renal
[16] = test system: ACHN renal
[17] = test system: A498 renal
[18] = test system: CCRF-CEM leukemia
[19] = test system: MOLT-4 leukemia

Measured: growth

C=C1C(=O)O[C@H]2[C@H]1CC/C(COC(=O)c1ccc(C#N)cc1)=C\CC[C@@]1(C)O[C@@H]21
inactive: [3] 77.3% | [4] 47.7% | [5] 40.6% | [6] 50.6% | [7] 42.9% | [11] 37.9% | [12] 16% | [13] 17.4% | [15] 40.2% | [17] 99.7%
active: [1] -7.25% | [2] -4.64% | [8] -25.2% | [9] -81.4% | [10] 3.18% | [14] -1.25% | [16] 0.811% | [18] -25.8% | [19] -29.3%

Cc1ccc(-c2cc(-c3nnc(SCC(=O)c4ccccc4)o3)c3ccccc3n2)cc1
inactive: [1] 96.3% | [2] 90.1% | [3] 57.1% | [4] 101% | [5] 98.3% | [6] 95.5% | [7] 95.3% | [8] 90.8% | [9] 92.4% | [10] 96.6% | [11] 90.7% | [12] 83.4% | [13] 101% | [14] 74.6% | [15] 61.8% | [16] 93.9% | [17] 77% | [18] 100% | [19] 95.2%

CS(=O)(=O)OCC(COS(C)(=O)=O)C(c1ccccc1)c1ccccc1
inactive: [1] 108% | [2] 100% | [3] 96.2% | [4] 105% | [5] 107% | [6] 97.2% | [7] 107% | [8] 90.3% | [9] 99.7% | [10] 114% | [11] 123% | [12] 99.1% | [13] 89.2% | [14] 91.2% | [15] 110% | [16] 107% | [17] 93.3% | [18] 99.6% | [19] 75.7%

CCOC(=O)C(C)(CSSCC(C)(NC(=O)c1ccc2ccccc2c1)C(=O)OCC)NC(=O)c1ccc2ccccc2c1 (configuration not stated)
active: [18] -42.5%
inactive: [1] 82.2% | [2] 81.2% | [3] 107% | [4] 86% | [5] 94.8% | [6] 108% | [7] 109% | [8] 96.1% | [9] 89% | [10] 132% | [11] 107% | [12] 90.3% | [13] 104% | [14] 80.6% | [15] 103% | [16] 102% | [17] 136% | [19] 53.1%

NN=C(c1ccc(Cl)cc1)c1ccc(Cl)cc1
inactive: [1] 90.4% | [2] 96.7% | [3] 96.3% | [4] 98.9% | [5] 102% | [6] 101% | [7] 107% | [8] 100% | [9] 77.1% | [10] 117% | [11] 121% | [12] 108% | [13] 105% | [14] 81.8% | [15] 110% | [16] 101% | [17] 96% | [18] 89.3% | [19] 97.8%

COC(=O)c1oc2c(C(C)=O)c(OCCN3CCCCC3)ccc2c1C
inactive: [1] 110% | [2] 133% | [3] 226% | [4] 125% | [5] 105% | [6] 93.9% | [7] 102% | [8] 122% | [9] 96.5% | [10] 133% | [11] 88.7% | [12] 113% | [13] 119% | [14] 84.5% | [15] 92.1% | [16] 108% | [17] 131% | [18] 50.5% | [19] 108%

C=C1C(=O)O[C@H]2[C@H]1CC/C(COC(=O)c1ccc3ccccc3c1)=C\CC[C@@]1(C)O[C@@H]21
inactive: [3] 25.1% | [4] 11.6% | [17] 64.1%
active: [1] -45.4% | [2] -87.5% | [5] -67.3% | [6] -64% | [7] -74.6% | [8] -73% | [9] -89.7% | [10] -61.2% | [11] -70.4% | [12] -75.5% | [13] -54% | [14] -98.9% | [15] -95.9% | [16] -100% | [18] -22.9% | [19] -14.1%

C=C1C(=O)O[C@H]2[C@H]1CC/C(COC(=O)c1ccc(Cl)nc1)=C\CC[C@@]1(C)O[C@@H]21
inactive: [3] 74.9% | [4] 56% | [5] 44.1% | [6] 53.2% | [7] 44.8% | [11] 40.4% | [12] 10.2% | [13] 12.9% | [17] 87.2%
active: [1] -14.6% | [2] -6.31% | [8] -25.6% | [9] -79.3% | [10] 1.37% | [14] -39% | [15] -8.78% | [16] -20.6% | [18] -32.1% | [19] -28.6%
